Source: PubChem (The Scripps Research Institute Molecular Screening Center)
PME-1 inh: PME-1 inhibitors via competitive probe labeling, primary screen, biochemical, fluorescence polarization, FP-Rh probe, HTS | Protein phosphatase methylesterase 1 (Homo sapiens), Q9Y570 | recombinant PME-1 | inhibition, % at 5.9 µM | actives 0.53% (n = 320,000) | AID 2130, 2009;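 active means inhibition above the campaign mean of all compounds plus 3 SD, cut at about 26% in these data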;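 further: competitive labeling of PME-1 active site by serine hydrolase directed probe; 0% = PME-1 with DMSO and 100% = wells lacking PME-1 enzyme; inhibitors block probe labeling so polarization falls and inhibition rises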
LYPLA2 counter: LYPLA2 inhibitors, primary screen, counter-screen for PME1 inhibitor project, biochemical, fluorescence polarization, FP-Rh probe ABPP | Acyl-protein thioesterase 2 (Homo sapiens), O95372 | recombinant LYPLA2 | inhibition, % at 5.9 µM | actives 0.38% (n = 320,000) | AID 2177, 2009;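 active means inhibition above the screen-wide mean plus 3 SD, limit set per campaign, cut at about 26% in these data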;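 further: 0% = LYPLA2 with DMSO and 100% = wells lacking LYPLA2 enzyme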
Target sequence (O95372 whole entry, looked up): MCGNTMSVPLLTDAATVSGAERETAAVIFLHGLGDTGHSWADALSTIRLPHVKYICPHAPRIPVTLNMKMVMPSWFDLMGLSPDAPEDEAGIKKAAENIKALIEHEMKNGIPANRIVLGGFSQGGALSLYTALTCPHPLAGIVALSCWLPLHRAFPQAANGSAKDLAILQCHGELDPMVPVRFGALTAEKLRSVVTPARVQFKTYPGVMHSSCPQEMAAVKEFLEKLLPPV
Fam108B inh: mouse Fam108B serine hydrolase inhibitors, primary screen, counter-screen for RBBP9 inhibitor project, biochemical, fluorescence polarization; actives 0.33% (n = 300,000); inhibition, % at 9.51 µM; recombinant Fam108B, FP-Rh probe fluorescence polarization;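 active means inhibition above the screen mean inhibition plus 3 SD, computed separately per campaign, cut at about 18% in these data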;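 further: inhibitors lower polarization as less probe binds the enzyme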
LYPLA1 inh: LYPLA1 inhibitors, primary screen, counter-screen for PME1 inhibitor project, biochemical, fluorescence polarization, FP-Rh probe ABPP; recombinant LYPLA1; inhibition, % at 5.9 µM; actives 0.16% (n = 320,000); AID 2174, 2009;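 active means inhibition above the mean of all tested compounds plus 3 SD, set per campaign, cut at about 14% in these data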;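 further: inhibitors block serine hydrolase probe labeling of LYPLA1 so polarization falls; 0% = enzyme with DMSO and 100% = wells lacking LYPLA1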
Target sequence (O75608 whole entry, looked up): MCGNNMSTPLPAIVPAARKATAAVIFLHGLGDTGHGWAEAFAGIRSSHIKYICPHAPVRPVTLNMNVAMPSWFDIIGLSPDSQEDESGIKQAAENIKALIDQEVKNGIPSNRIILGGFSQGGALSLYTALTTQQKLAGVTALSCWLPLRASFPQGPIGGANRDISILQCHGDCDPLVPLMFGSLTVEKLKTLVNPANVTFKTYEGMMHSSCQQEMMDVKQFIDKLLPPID
GSTO1 counter: inhibitors of recombinant GSTO1, primary screen, counter-screen for RBBP9 inhibitor project, biochemical, fluorescence polarization. Glutathione S-transferase omega-1 (Homo sapiens), P78417. activity-based probe fluorescence polarization. inhibition, % at 5.96 µM. actives 1.1% (n = 300,000). AID 1974, 2009;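 active means inhibition above the campaign mean inhibition plus 3 SD, cut at about 35% in these data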;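 further: 0% = GSTO1-1 with DMSO and 100% = wells lacking GSTO1-1 enzyme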
Target sequence (P78417 whole entry, looked up): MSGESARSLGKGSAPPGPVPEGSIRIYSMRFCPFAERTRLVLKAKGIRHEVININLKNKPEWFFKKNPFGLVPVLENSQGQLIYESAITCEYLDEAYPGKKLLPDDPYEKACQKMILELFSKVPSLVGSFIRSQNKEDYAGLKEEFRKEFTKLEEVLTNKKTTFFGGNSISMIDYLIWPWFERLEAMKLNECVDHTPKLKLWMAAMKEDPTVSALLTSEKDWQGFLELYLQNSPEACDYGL
PAD4 FP inh: human PAD4 inhibitors, primary screen, biochemical, fluorescence polarization, 1536-well format. Protein-arginine deiminase type-4 (Homo sapiens), Q9UM07. inhibition, % at 6.36 µM. recombinant PAD4, RCA probe fluorescence polarization. actives 0.41% (n = 330,000);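 active means percent inhibition above a cutoff equal to the mean of all tested compounds plus 3 SD, cut at about 15% in these data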;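 further: 0% = PAD4 with RCA probe and DMSO and 100% = probe without PAD4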
Fam108b inh conf: mouse Fam108b serine hydrolase inhibitors, confirmation, counter-screen for RBBP9 inhibitor project, biochemical, fluorescence polarization, triplicate; shares compounds with Fam108B inh; recombinant Fam108b, FP-Rh probe fluorescence polarization; actives 44% (n = 930); inhibition, % at 9.51 µM;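 active means inhibition above a limit from the primary screen, the mean over all compounds plus 3 SD, cut at about 19% in these data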;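 further: 0% = median of active Fam108b wells and 100% = catalytically dead S170A mutant; inhibitors free the probe so polarization falls as inhibition rises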
Fam108b ABPP HTS: inhibition of mouse Fam108b by HTS hits, late-stage follow-up, biochemical, gel-based ABPP, soluble recombinant form; fluorophosphonate probe; AID 588649, 2011; actives 44% (n = 260); shares compounds with Fam108B inh; inhibition, % at 20 µM; in the data active means inhibition above about 40%
An asterisk follows results filed as active; nt = not tested or not shown; ! = not active in a repeat. A selection: hits, their analogues and other compounds. The true share with any hit is near 1.8%.

SMILES	PME-1 inh	LYPLA2 counter	Fam108B inh	LYPLA1 inh	GSTO1 counter	PAD4 FP inh	Fam108b inh conf	others
CC(=O)c1ccc(NC(=O)c2cc(Cl)sc2Cl)cc1	-11.5	-0.9	7.0	-2.0	1.4	-3.9	nt
Cc1nc2scc(-c3ccccc3)c2c(=O)o1	-1.8	6.7	33.8*	0.6	-2.8	-2.4	61.2*	Fam108b ABPP HTS=85.0*
Fc1cccc(C[n+]2csc3ccccc32)c1	5.7	3.5	-3.3	-1.5	3.3	11.8	nt
COc1ccc(OCc2nnc(SCC(=O)N(C)Cc3ccccc3)n2N)cc1	8.4	5.7	0.2	3.6	-1.9	-1.3	nt
Cc1ccc(S(=O)(=O)N=C2C=C(Sc3ncn[nH]3)C(=O)c3ccccc32)c(C)c1	nt	nt	nt	nt	nt	nt	nt	Fam108b ABPP HTS=95.0*
Brc1ccc(C2Nc3cccc4cccc(c34)N2)s1	33.4*	1.2	42.4*	-7.5	33.9	3.5	28.5*
O=C(Nc1ccc(Cl)cc1)c1cc2c(cc1O)[nH]c1ccccc12	-48.4	-2.8	24.6*	-10.6	21.3	-2.4	-98.2
O=C(NC1CCCCC1)c1sc(=S)n2c1[nH]c(=O)c1ccccc12	20.4	5.1	35.4*	2.2	-136.2	-0.5	32.2*	Fam108b ABPP HTS=85.0*
C/C(=N\NC(=O)c1cccc(Br)c1)c1cccc(NC(=O)c2ccc(C)o2)c1	-10.1	-1.8	-0.4	0.0	-3.4	-1.5	nt
CC(CN1c2ccccc2Sc2ccccc21)N(C)C (stereo not given)	3.8	5.1	-2.3	0.9	0.9	-1.3	nt
CCN(CC)CCN(C(=O)c1ccc(C(=O)c2ccccc2)cc1)c1nc2cc3c(cc2s1)OCO3	0.0	0.4	-2.6	-1.2	4.7	2.4	nt
CCOc1cc(/C=C2\N=C(SC)SC2=O)cc([N+](=O)[O-])c1OC(C)=O	14.0	7.7	21.5*	7.7	5.4	2.0	7.2
Cc1ccc2c(c1C)NC(C(=O)O)C1CC=CC21 (stereo not given)	-2.7	9.2	22.7*	-2.8	50.8*	2.5	7.8
Cc1c(Br)c(=O)oc2c(Br)c(O)c(O)cc12	13.6	3.0	24.7*	5.1	-4.3	4.9	21.0*
COc1ccc(CN2C(=O)c3c(c(C)n(C)c3C)C2C(=O)NC2CCC(C)CC2)cc1 (stereo not given)	-5.1	-5.0	23.9*	-1.0	7.2	-1.6	-2.2
N#Cc1c(N(CCO)CCO)nc(N)c2c(N)nc3c(c12)CC(=O)N3CC1CCCO1 (stereo not given)	-5.2	4.4	3.1	6.6	32.1	1.4	nt
O=C(Nc1nc(-c2ccccc2)cs1)c1ccccc1NS(=O)(=O)c1ccc(F)cc1	17.7	3.4	24.0*	-7.0	-57.4	-7.9	5.5
Cc1cccc(NC(=O)/C(C#N)=C/c2cccc([N+](=O)[O-])c2)n1	2.7	5.0	24.9*	2.4	30.5	1.9	21.4*
N=c1oc2cc(O)ccc2cc1C(=O)Nc1ccc(Br)cc1	8.9	-2.6	33.0*	6.1	14.7	-6.7	164.0*	Fam108b ABPP HTS=40.0*
CN(C)S(=O)(=O)c1ccc(-c2csc(N/N=C/c3ccc(O)cc3)n2)cc1	35.4*	12.3	29.2*	-8.8	-16.7	-7.0	9.1
CN1C(=O)c2cccc3c(Cl)ccc(c23)C1=O	2.3	2.7	0.6	1.4	5.0	3.2	nt
COc1cccc(CNC(=O)C2CCC(CNc3c(N4CCC(C)CC4)c(=O)c3=O)CC2)c1 (stereo not given)	-7.3	2.9	3.0	2.4	-4.3	-0.1	nt
Cn1c(=N)n(CC(=O)c2ccc(Cl)c(Cl)c2)c2ccccc21	19.1	11.6	20.7*	5.2	-2.7	-3.1	5.8
CC(C)OC(=O)C1Cc2ccccc2CN1S(=O)(=O)c1cccs1 (stereo not given)	3.2	1.6	1.1	-0.5	4.5	-6.5	nt
CCN(CC)c1nc2c3c(nc4c(c3c1C#N)CC(=O)N4c1ccc(Cl)cc1)NC(C)=N2	27.0*	-4.0	23.6*	-9.7	30.2	-7.9	18.2*
SMILES	PME-1 inh	LYPLA2 counter	Fam108B inh	LYPLA1 inh	GSTO1 counter	PAD4 FP inh	Fam108b inh conf	others
COC(=O)CCC(=O)OC1(C)C(=O)C=C2C=C(C3CC3)N(c3ccc(CO)cc3)C=C2C1=O (stereo not given)	1.4	1.2	1.5	-0.1	20.6	-4.5	nt
CSc1ccc(C2Nc3cccc4cccc(c34)N2)cc1	47.6*	-20.5	18.8*	-17.3	12.4	-5.0	6.1
CCC(=O)NNC(=O)Cc1c(C)n(C(=O)c2ccc(Cl)cc2)c2ccc(OC)cc12	-7.5	-1.4	-0.7	0.0	0.7	-5.7	nt
CCOC(=O)C1Nc2ccc(C(=O)O)cc2C2C=CCC12 (stereo not given)	-38.9	-7.1	17.6	-14.1	27.1	-15.7	nt
O=C(NCCc1ccc(Cl)cc1)C1CC(=O)N(C2CCCC2)C1 (stereo not given)	0.8	9.2	0.4	2.5	0.2	1.0	nt
Cn1c(/C=C/c2ccc(Cl)cc2)c([N+](=O)[O-])c(=O)n(C)c1=O	-4.0	4.1	1.8	-3.3	1.9	5.0	nt
Cc1ccc(S(=O)(=O)/N=C(/c2ccccc2)N(C)C)c(C)c1	-4.5	-1.6	1.7	-1.9	0.0	6.2	nt
CCOC(=O)C1=C(N)Oc2c(oc(CO)cc2=O)C1c1ccccc1 (stereo not given)	0.8	8.3	-0.7	6.6	7.0	0.4	nt
Cc1cc(NS(=O)(=O)c2ccc(Nc3nc(-c4ccc(O)cc4)cs3)cc2)no1	2.9	5.1	25.8*	6.7	14.1	4.5	-70.3
COc1cccc(C=NNc2nc(Nc3ccc([N+](=O)[O-])cc3)nc(N3CCCC3)n2)c1O	nt	nt	nt	nt	nt	nt	nt	Fam108b ABPP HTS=90.0*
CC(=O)N/C(=C/c1ccc(OS(=O)(=O)c2ccc(C)cc2)cc1)C(=O)NCCCO	9.1	-1.9	-3.5	1.2	8.3	2.8	nt
COc1cccc(/C=N/Nc2ncnc3scc(-c4ccccc4)c23)c1O	17.3	-1.8	22.6*	1.4	-11.0	-7.0	3.3
Cc1ccc(OCCn2cc(/C=N/NC(=O)c3ccncc3)c3ccccc32)cc1	68.8*	38.3*	33.8*	-17.8	-21.5	3.2	-10.9
NC(=O)Nc1ccccc1C(=O)N1CCC(O)(c2ccc(Cl)cc2)CC1	5.6	-3.4	43.1*	-2.7	-0.1	-0.4	1.3
CCC(C)(C)n1nnnc1C(c1ccccc1)N1CCN(C2CCCC2)CC1 (stereo not given)	-6.3	-8.6	-0.9	-6.0	-2.8	0.2	nt
CCOC(=O)Cc1csc(NC(=O)c2sc3nc4c(C)cc(C)cc4cc3c2N)n1	85.9*	-2.6	23.2*	-9.2	4.7	-0.5	3.9
